Our source for the growth values is PubChem BioAssay (NCI).

This is part of a sample that, as a whole, favours compounds with a hit. Of some 83,000 tested, about 20% had one in any assay.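 Negative percent growth values reflect cell death: -40 means 40% of the cells present at the start died, and -100 means all died.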 Activity calls are given as the source filed them. The calls were made as follows: active = growth percent below 10; inactive = the rest.

In this test the test system is HL-60(TB) leukemia. Description: NCI-60 one-dose screen, 48 h (100 = growth as untreated, 0 = no growth, -100 = all killed). To be noted: 10 µM unless noted.
As for `CNCCCNc1nc2ccccc2c2c(=O)c3cc(OC)ccc3sc12`, the growth was 56.2% (inactive).

`Cn1c(=O)c2[nH]c(CC(=O)O)nc2n(C)c1=O`: the growth was 110% (inactive).

As to `CCOC(=O)c1sc(Nc2ncccn2)nc1-c1ccccn1`, the growth is 109% (inactive).

Regarding `O=C1N(C[P+](c2ccccc2)(c2ccccc2)c2ccccc2)CCCN1C[P+](c1ccccc1)(c1ccccc1)c1ccccc1`, the growth is 62.9% (inactive).

In the case of `CC1=C([Se]CC(OC(=O)[C@@H](CSSC(C)(C)C)NC(=O)OC(C)(C)C)C(=O)NC(C)(C)C)C(=O)c2ccccc2C1=O` (stereo not given in full), the growth is -2.66% (active).

Turning to `COC(=O)c1[nH]c(=O)c(C#N)c(C(=O)OC)c1C(=O)c1ccccc1`, the growth was 94.8% (inactive).

Take `CCN(CC)CCCC(C)Nc1ccnc2cc(Cl)c(SCc3ccccc3)cc12` (stereo not given): the growth was -64.8% (active).

Consider `N#Cc1ccc2nc[nH]c2c1`, for which the growth is 101% (inactive).

In the case of `Nc1nc(Nc2ccccc2SSc2ccccc2Nc2nc(N)nc(-c3ccc(C(F)(F)F)cc3)n2)nc(-c2ccc(C(F)(F)F)cc2)n1`, the growth is -17% (active).

`O=C(NNc1ccc(-c2ccccc2)nn1)c1ccc(F)cc1`: the growth was 96.7% (inactive).

On to `CCOC(=O)/C(C#N)=C(\C)CCc1ccccc1`, for which the growth is 239% (inactive).

On to `CCN1C(=O)/C(=c2\sc3n(c2=O)C2C(NN=3)N(CC)C(=O)N2CC)c2ccccc21` (stereo not given), for which the growth was -29.3% (active).

Regarding `CCN(CC)Cc1cc(Nc2ccnc3cc(Cl)ccc23)cc(-c2ccc(Cl)cc2)c1O`, the growth was 51.3% (inactive).

Regarding `CN(C)CCCN1c2ccccc2CCc2ccccc21`, the growth is 91.4% (inactive).

As for `O=C(O[C@@H]1Cc2c(O)cc(O)cc2O[C@@H]1c1cc(O)c(O)c(O)c1)c1cc(O)c2c(c1)OCO2`, the growth is 91.1% (inactive).

Consider `COc1cnc2c(c1)C(=O)c1c-2n(CCCN2CCNCC2)c(=O)c2cc(Cl)ccc12`, for which the growth is -44.9% (active).

Regarding `O=C(NNC(=O)c1ccc(NC(=O)c2ccccn2)cc1)Nc1ccc([N+](=O)[O-])cc1`, the growth was 97.9% (inactive).

For the compound `CCCCCSB(SCCCCC)c1ccccc1`, the growth was 104% (inactive).

With `N#CC1C(=O)SC2c3ccccc3C(=O)c3ccccc3C12` (stereo not given), the growth is 98.4% (inactive).

As to `C=CCc1cc(OC)c(OC)c(OC)c1`, the growth is 78.7% (inactive).

Consider `CCOC(=O)c1c(C)c2c(n1Cc1ccccc1)CSc1cc(C#N)c(=O)[nH]c1-2`, for which the growth is 76.8% [100 µM] (inactive).

For `O=C(N/N=C/c1cccc(O)c1O)c1ccccc1`, the growth was 19.1% (inactive).

Consider `COc1ccc(-c2nc(-c3nc4ccc(C)cc4[nH]3)c3ccccn23)cc1`, for which the growth was 30.5% (inactive).

Take `O=C(NC1CCCCC1)c1ccc(Nc2ncnc3c2cnn3-c2ccccc2)cc1`: the growth was 106% (inactive).

Take `Clc1ccc(C(/C=C/c2sc(Cl)nc2Cl)=N/Nc2cc(Cl)cc(Cl)c2)cc1`: the growth is 99.4% (inactive).

Take `COc1ccc2c(c1)oc1c(C)c3c(c(C)c12)C(=O)N(CCOS(C)(=O)=O)C3=O`: the growth is 93.6% (inactive).

For `N#CCCc1ccc(O)cc1`, the growth is 95.6% (inactive).

Turning to `CN(C)CCNc1nc2ccccc2c2c1c1c(n2Cc2ccccc2)-c2ccccc2C1=O`, the growth was -85% (active).

As for `CCOC(=O)c1nc(Nc2ccc(NC(=O)Nc3ccc(F)cc3)cc2)c2ccccc2n1`, the growth is 110% (inactive).

Regarding `Nc1nc(N)c2c(n1)NC(c1ccc(Cl)cc1)CC(c1cccc(Nc3ccncc3)c1)=N2` (stereo not given), the growth was 39% (inactive).

For `O=NN(Cc1cccnc1)C(=O)NC1CCCCC1`, the growth was 120% (inactive).

`c1ccc(-c2oc(-c3ccccc3)c(CN3CCCCC3)c2CN2CCCCC2)cc1`: the growth was 27% (inactive).

`Cc1[nH]c(C(=O)Nc2ccccc2OC2CCNCC2)c(Cl)c1Cl`: the growth was -57.1% (active).

As for `Cc1oc2nc[nH]c(=O)c2c1C(=O)/C=C/c1ccc(Cl)cc1Cl`, the growth is 7.83% (active).

`Cc1cnc(Nc2ccc(N3CCN(C)CC3)cc2)nc1Nc1ccc(Cl)c(NS(=O)(=O)C(C)(C)C)c1`: the growth is -13.4% (active).

For the compound `O=C1c2ccccc2Cc2cccc(Cl)c21`, the growth is 39.5% (inactive).

In the case of `CC/C(=C(/c1ccc(OCCN(C)C)cc1)c1ccc(OC(=O)CCCCC(=O)c2c(C)[nH]c(/C=C3\N=C(c4ccc[nH]4)C=C3OC)c2C)cc1)c1ccccc1`, the growth was 82.2% (inactive).

As for `COC1C(O)CC(OC2CC(OC3CC(O[C@@H]4C(=O)c5c(cc6cc(OC7CC(OC8CC(O)C(O)C(C)O8)C(O)C(C)O7)c(C)c(O)c6c5O)CC4[C@H](OC)[C@@H](O)C(C)=O)OC(C)C3O)OC(C)C2O)OC1C` (stereo not given in full), the growth was 14.3% (inactive).

Take `COc1cc2c(cc1OCCCN1CCN(CCCOc3cc4c(cc3OC)C(=O)N3CCC[C@H]3C=N4)CC1)C=CC(C)(C)O2`: the growth is 10.2% (inactive).

As for `CCCCC[C@H]1C/C=C2/C(=O)C=C[C@@H]2C/C=C\CCCC(=O)O1`, the growth is 4.48% (active).
